Laboratory results as given in the supplement of paper PMC6555819.

Experiments:
Assay in all cases: PBM binding z-score (relative to random genomic background probes); higher = stronger binding; sequences stand for … in GC…GCGATTGACAGCGTAGAATGAAGG
[1] = tested on: RARb homodimer (NR concentration 270 nM)
How it was run: (§1)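 On custom Agilent 4×180K arrays, double-stranded probes with 34-nt variable regions carried direct-repeat seeds, single-nucleotide variants, half-site ablations or random human genomic background. Ligand-free nuclear receptor dimers were applied for 1 h, and binding was read with antibodies against each partner (one per run). Binding z-scores come from regression-normalized fluorescence, with the random background probes as reference.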

[2] = tested on: RARg:RXRa (NR concentration 270 nM, RXRa partner concentration 90 nM)
How it was run: as §1

[3] = tested on: RARg homodimer (NR concentration 270 nM)
How it was run: as §1

[4] = tested on: RXRa DBDmut IVT, anti-RXR (DBD mutation: RXRa K156A/R161A, NR concentration 90 nM)
How it was run: as §1

[5] = tested on: RXRa homodimer (NR concentration 180 nM)
How it was run: as §1

[6] = tested on: THRa:RXRa (NR concentration 90 nM, RXRa partner concentration 90 nM)
How it was run: as §1

[7] = tested on: THRa homodimer (NR concentration 90 nM)
How it was run: as §1

[8] = tested on: VDR homodimer (NR concentration 270 nM)
How it was run: as §1

Sequence	PBM binding z-score [1]	PBM binding z-score [2]	PBM binding z-score [3]	PBM binding z-score [4]	PBM binding z-score [5]	PBM binding z-score [6]	PBM binding z-score [7]	PBM binding z-score [8]
GCTAGTTGGTCAGTAGAAGGTCACACACCGGTCG	4.34	4.23	3.7	0.334	3.35	2.75	1.59	1.32
CGTCCAAGGTCATTGCTAGGTCAGTGAAAGCATT	4.96	7.64	6.66	4.51	5.45	4.38	3.31	4.55
CCTATTAGTTGACCATACGGGCAACCGAAGCTCG	1.12	0.753	0.421	0.337	0.116	0.0977	0.187	0.509
CCGACCGGGGCATAAGGTTACCATAAGCCAGCCC	2	2.18	1.62	-0.289	1.68	2.57	1.66	0.0101
TCTAGTTGGTCAAAGGGCACACACTCGAAATGCG	2.36	2.72	1.97	0.876	2.62	1.12	-0.0377	0.575
TCTCGGAGGACACGAAAGGTCAAAGCTCGACATC	5.19	5.82	6.04	1.63	5.82	4.18	1.76	2.51
GCTAGCAGGCTATTTGGGTCACTCAATGACGGGC	1.63	0.682	0.795	-0.21	0.76	1.81	0.905	-0.158
AGAACGAGGGCAATGAGCTGATAGCACGGGTGGC	0.707	1.15	1.22	1.19	0.871	0.598	-0.379	0.597
ACATACGGGTCAACGAGGTTATAGCACGCGTATA	3.66	5.55	5.24	2.49	5.71	3.82	0.951	3.69
CCGAGTAGGTTTTGGGGCATTCAGGCAACGGTGA	0.615	-0.245	-0.424	0.218	-0.246	0.595	0.467	0.218
CGCCCAAGGTCAAGGTCAGTGAAAGAGACTCGAA	5.33	6.54	7.08	3.25	6.2	4.42	3.53	2.96
TATACAGGGTCAAATGCCAGAGTACGAATGTCGA	3.11	5.88	4.98	3.42	6.54	3.6	0.982	3.62
CTCGAAAGGTCGGTTGAGGTGAGTTTACGGATAA	2.53	2.78	2.96	1.27	2.12	4.97	1.31	2.25
ACTTACGGGTCAACGAGGATATAGCACGCGTATA	2.74	5.35	4.72	2.12	5.48	3.55	0.687	2.15
ATCTCTAGGTAAGACGCAGTTCAGTGAAGAACGC	0.117	0.165	0.097	0.0393	-0.00227	0.223	-0.325	0.544
CTAACTAGGTCAAGAGGTCAAAGTCCGCTTCCCG	5.82	8.23	7.39	2.89	8.23	4.27	2.29	4.55
GCTAGTTGGTCAGGAAAAGGTCACACACCGGTCG	5.07	5.34	4.46	0.286	4.98	3.52	1.64	1.68
ATTGAAAGGTCGAAGGTGAGTATACCCACCCGAA	2.54	4.17	3.76	1.26	5.43	2.22	0.13	0.982
CTACCAAGGTGTACAAGGTCGTTGATTACTATTC	1.21	0.657	0.16	1.14	0.934	1.99	1.32	2.13

Sequence	PBM binding z-score [1]	PBM binding z-score [2]	PBM binding z-score [3]	PBM binding z-score [4]	PBM binding z-score [5]	PBM binding z-score [6]	PBM binding z-score [7]	PBM binding z-score [8]
CCTAGTTGGTCCAGGTCACACACGCTATAGGTAC	3.15	2.68	2.73	1.35	2.64	3.72	3.98	2.54
CCTACTGGGCCAAAAAGGTCAGTGATGCCGATAA	4.09	3.5	3.5	-0.472	2.87	2.11	0.0212	0.295
CCGACTGGGGCAAAGTTTACCATACTCAGTACGA	0.876	1.01	1.06	1.29	0.757	0.304	-0.108	0.435
CGTCCAAGGTCAAAGGTCCGTGAAGAGATGACGG	3.99	6.31	6.35	3.54	6.84	3.99	2.24	2.87
CAAACTAGGTCAAAGGTCACAGTCGAGCCAACCA	5.31	8.75	7.36	2.94	9.91	5.02	2.38	2.73
GGAACGAGGGAAAGTTGATAGCAGAGTTTGATGG	-0.315	-0.266	0.0692	0.0118	-0.106	-0.351	-0.268	-0.209
TAGCCTAGCTCATGCGGGCCAGTATAGTGTCGGC	-1.08	-0.81	-0.912	-1.45	-0.694	-1.65	-1.25	-0.887
CCTCGGAGGGCAGAAGGTCAGAGCTGTCCGCTTT	3.76	4.71	4.01	-0.118	2.82	1.47	-0.593	-0.355
AGAATGAGGTTACCAAAGATCATGGAAACGCTTG	0.797	2.26	1.87	1.21	2.81	3.03	0.729	0.455
CCTAGTTGGTCAGGAGTTCACACACCGGATATGA	3.04	3.12	2.47	2.09	2.32	1.5	1.07	4.81
CCGAGTAGGTTATGGGGAATTCAGGCAACGGTGA	0.783	0.446	0.494	0.287	0.487	0.724	0.701	0.246
CCTACTGGGCCATCAGGTCATTTATATCAACGTT	2.44	1.8	1.64	0.641	0.891	3.14	3.01	1.61
ACTAGCAGGCCAGGGGTCACTCAAGATTAGTCCG	4.12	5.09	4.23	1.31	6.16	3.5	1.05	2.8
TCTTGTAGATCAGCAGGTTAAGCAAGCTGGCCAA	-0.0177	-0.192	-0.525	0.455	0.213	-0.00536	-0.897	-0.751
TCTTGTAGATCAACAGGAGTTTAAGAAAGATCGA	-0.522	0.249	-0.0816	0.335	0.176	-0.275	-1.05	0.485
CCTCGGAGGACAGAAGGTTAGAGCTGTCCGCTTT	0.668	0.736	0.681	-0.0367	-0.125	0.441	-0.513	-0.565
TAGCCTAGGTGATGCGGGCCAGTATAGTGTCGGC	-0.307	-0.331	-0.372	-1.62	-0.304	-0.285	-0.885	-1.22
CCTTACGGGTCACGAGGGTATAGCACGACGAGCG	3.35	5.85	5.72	0.613	6.79	3.56	0.0461	1.29
CCTAGCAGGCCAATCTGGGTCACTCCAGGCTTGA	2.01	0.98	1.01	-0.206	0.548	3.49	0.312	-0.0635

Sequence	PBM binding z-score [1]	PBM binding z-score [2]	PBM binding z-score [3]	PBM binding z-score [4]	PBM binding z-score [5]	PBM binding z-score [6]	PBM binding z-score [7]	PBM binding z-score [8]
CCTAGCAGGCCAATCTGGGTCACTCACGGCTTGA	2.23	1.18	1.36	0.336	0.802	3.47	0.637	0.103
TCTAGTTGGTCACGGAGGTCACATACGACGGGTA	4.57	4.42	4.92	1.16	4.57	3.68	2.58	2.84
CGTCCAAGGTGATAGGAGGTCAGTGAAGACAGAT	3.59	2.56	2.86	0.227	1.88	4.34	1.51	0.846
GATACAGGTTCAGCTAGAGGCCAGAGTATGGAAA	1.13	4.48	1.11	3.05	1.33	1.16	-0.412	2.29
CGTCAAAGTTCAAGGGAACGTAACAGAAAGCAGC	3.52	4.97	5.93	4.46	4.17	1.72	-0.254	2.72
TCACATAGGTAAACAGGTGAAAGTCCGTAAGTTA	0.832	0.608	0.415	0.731	1.12	0.714	0.454	0.318
CGTCAAACTTCAAGGTAACGTAACAGAAAGCAGC	0.274	0.163	0.537	0.306	0.376	1.73	1.11	-0.0172
TCATGTAGATCAAGCAGGTTAAGAAAGCCTGAGT	0.058	0.118	0.0856	0.962	0.48	0.397	-0.412	0.0758
ATATGTATGTTAGCTGGGGTCATTCAGACTAGGC	3.35	3.62	2.31	2.11	5.39	4.27	2.96	4.67
AATCAAAGTTCACTAGGTAACGTAAGATTCAGCT	3.41	4.44	4.91	4.32	3.38	2.02	0.0511	3.46
ACAACGAGGGCAATGAGTTGATAGCACGGGTGGC	1.02	1.31	1.71	2.02	0.837	0.856	-0.343	2.98
CCTACTGGGCCAAAGGTCATCGATTCCAATGCTC	4.9	6.09	5.38	0.987	7.08	3.65	0.966	2.04
TCTTGTAGATCAAAGGTTAAGAATGCCGAAGCCT	1.48	1.72	0.719	0.824	3.46	1.35	-0.308	-0.101
CGTCCAAGTTCAAAGGTCAGTGAAGAGATGACGG	4.6	7.24	6.28	4.85	8.41	3.84	0.506	5.47
TCTATGAGTTGAAGGGCAACCGACGAGTCCGTTT	1.12	0.637	0.461	1.55	0.971	0.511	-0.405	1.57
ATCTCTAGGTAAAGATCAGTGAAAGATCGATAGA	-0.585	0.367	0.528	-0.253	0.257	0.044	-0.362	-0.142
TCTTGTAGATCAACACGAGGTTAAGAAAGATCGA	0.596	0.823	0.361	0.555	1.07	1.57	0.0132	0.099
CCGAATGGGGCAAGGTTACCATAACGCACAGCCA	1.24	1.05	1.37	0.000118	1.39	1.26	0.404	0.214
